Assay outcomes: PubChem BioAssay, National Center for Advancing Translational Sciences (NCATS)
KCNH2 WT inh – blocks the wildtype human KCNH2 potassium channel; Q12809; U2OS, BacMam KCNH2, thallium flux FluxOr; stronger effect = lower value; activity change, % at 1.84 µM; 0.37% of 340,000 active; AID 720551;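 active means maximum activity change below -70%; inconclusive means maximum activity change between -70% and -50%; inactive means maximum activity change above -50%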; further: on the % scale 0 is the no-effect control and ±100 the full control effect
Target sequence (Q12809 whole entry, looked up): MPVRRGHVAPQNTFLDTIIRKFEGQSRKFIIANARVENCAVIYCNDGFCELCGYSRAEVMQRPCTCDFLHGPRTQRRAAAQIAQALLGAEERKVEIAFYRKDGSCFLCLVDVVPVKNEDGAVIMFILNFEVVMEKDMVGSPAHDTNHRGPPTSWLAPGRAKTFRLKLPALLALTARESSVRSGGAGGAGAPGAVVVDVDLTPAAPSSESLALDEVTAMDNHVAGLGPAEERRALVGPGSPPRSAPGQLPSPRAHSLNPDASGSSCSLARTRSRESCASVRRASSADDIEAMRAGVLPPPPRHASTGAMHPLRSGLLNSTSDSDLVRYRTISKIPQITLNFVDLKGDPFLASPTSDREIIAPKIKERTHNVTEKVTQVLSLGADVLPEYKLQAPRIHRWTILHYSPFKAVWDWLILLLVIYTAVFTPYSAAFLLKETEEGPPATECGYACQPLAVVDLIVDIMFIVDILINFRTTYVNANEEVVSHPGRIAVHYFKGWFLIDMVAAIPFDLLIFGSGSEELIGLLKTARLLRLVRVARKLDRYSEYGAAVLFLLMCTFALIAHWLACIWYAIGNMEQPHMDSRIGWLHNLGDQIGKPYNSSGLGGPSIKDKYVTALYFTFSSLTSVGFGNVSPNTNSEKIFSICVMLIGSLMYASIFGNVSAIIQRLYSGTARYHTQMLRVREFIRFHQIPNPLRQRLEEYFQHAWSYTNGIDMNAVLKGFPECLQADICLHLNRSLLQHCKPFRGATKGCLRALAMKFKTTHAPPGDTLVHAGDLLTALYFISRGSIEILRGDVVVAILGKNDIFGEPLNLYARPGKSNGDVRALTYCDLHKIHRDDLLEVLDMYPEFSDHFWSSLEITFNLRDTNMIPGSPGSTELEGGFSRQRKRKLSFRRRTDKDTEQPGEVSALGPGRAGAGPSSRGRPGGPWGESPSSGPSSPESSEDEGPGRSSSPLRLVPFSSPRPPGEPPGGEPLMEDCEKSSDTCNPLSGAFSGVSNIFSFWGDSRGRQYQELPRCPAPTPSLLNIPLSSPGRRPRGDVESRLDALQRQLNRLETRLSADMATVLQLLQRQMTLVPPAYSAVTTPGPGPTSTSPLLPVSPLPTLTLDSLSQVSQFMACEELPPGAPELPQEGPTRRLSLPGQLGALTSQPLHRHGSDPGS
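U2OS cells transduced with wild-type KCNH2 virus are loaded with FluxOr dye for 45 min, and thallium flux is measured in kinetic reads before and after stimulation buffer. Rate constants are normalized to DMSO controls.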
KCNH2 3.1 block – inhibitors of human KCNH2 3.1 potassium channel isoform; AID 720553; activity change, % (tested at about 1.8 µM); U2OS KCNH2 3.1, thallium flux FluxOr; stronger effect = lower value; 0.95% of 340,000 active;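 active means maximum activity change below -70%; inconclusive means maximum activity change from -70% to -50%; inactive means maximum activity change above -50%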;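 further: thallium influx rate constant from kinetic fluorescence after stimulation buffer; on the % scale 0 is the no-effect control and ±100 the full control effect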
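U2OS cells transduced with KCNH2 3.1 mutant virus (1.77 x 10^8 /mL, 4 h), plated overnight at 37 C, loaded 45 min with FluxOr dye plus Red40 quencher. Thallium flux rate constant from kinetic reads after stimulation buffer, normalised to controls.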
KB-3-1 cytotox – KB-3-1 parental cell cytotoxicity; 1.4% of 400,000 active; Potency, µM (doses to about 46.1 µM), actives largely listed as cytotoxic; KB-3-1 viability, CellTiter-Glo ATP luminescence, 72 h; further: potency means the concentration at half of the fitted maximal effect; on the % scale 0 is the no-effect control and ±100 the full control effect; nearly all actives have a fitted effect of over 60% in size
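Viability of parental KB-3-1 cells, measured by CellTiter-Glo luminescence, followed a 72 h incubation at 37 °C with pinned compounds in phenol-red-free DMEM containing 10% FBS.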
MCF10A rerep – inducers of DNA re-replication in MCF 10A breast cells; MCF 10A DNA re-replication, Hoechst nuclear intensity, 48 h; Potency, µM (top dose mostly 46.1 µM), for the others: at the top dose activity, positive = re-replication, most hits filed as activators; 2.9% of 350,000 active; AID 624296; further: potency means the concentration at half of the fitted maximal effect; % of control where 0% means no effect; nearly all actives have a fitted effect of over 50% in size
KB-V1 cytotox – KB-V1 MDR subline cytotoxicity | KB-V1 MDR cells viability, CellTiter-Glo, 72 h | Potency, µM (titrated, usually from 46.1 µM), hits mostly cytotoxic | 3.4% of 400,000 active | AID 1347076; further: potency means the concentration at half of the fitted maximal effect; on the % scale 0 is the no-effect control and ±100 the full control effect; nearly all actives have a fitted effect of over 60% in size
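qHTS viability screen in drug-selected KB-V1 MDR cells: 72 h compound treatment at 37 degrees C, ATP luminescence end point.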
SW480 rereplic – inducers of DNA re-replication in SW480 colon cancer cells. AID 624297. 1.8% of 340,000 active. SW480 DNA re-replication, Hoechst DNA content imaging, 48 h. Potency, µM (titrated, usually from 46.1 µM), for the others: at the top dose re-replication activation, most hits filed as activators; further: potency means the concentration at half of the fitted maximal effect; % of control where 0% means no effect; nearly all actives have a fitted effect of over 55% in size
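DNA re-replication was detected as more nuclei of elevated Hoechst intensity after 48 hr exposure to compound (23 nL pinned per well of 250 cells).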
Numbers without * were called inactive; i = inactive; ? = inconclusive; / = not tested or not shown; [ ] = another dose, or the depositor's remark. In the library only some 7.6% were active in any assay of this set; here they are far more common. Unless noted, the call rests on the fitted dose curve; in most records, active means well fitted curve in the direction sought with a large enough effect; inconclusive means small, poorly fitted or top-dose-only effect, or another doubt; inactive means no such curve, though single readings can be large; an effect the other way counts as inactive or inconclusive.

SMILES | KCNH2 WT inh | KCNH2 3.1 block | KB-3-1 cytotox | MCF10A rerep | KB-V1 cytotox | SW480 rereplic
C=CCn1c(COc2ccccc2F)nnc1SCC(=O)c1c[nH]c2ccccc12 | -12 | 2 | ? | 17% | 13µM* | -6%
CN1CCc2c(sc3c2C(=O)NC(c2ccccn2)N3)C1 (stereo not given) | 22 | 1 | i | 0% | i | 3%
CCCCc1ccc(-c2csc(/C(C#N)=C/c3ccc(C)o3)n2)cc1 | -2 | -2 | i | ? | i | 0%
Cc1nn(C)cc1CN1CCC(n2nccc2NC(=O)CCCc2ccccc2)CC1 | 7 | 10 | i | 11% | i | 0%
N=c1c2c(ncn1CCCO)Oc1c(ccc3ccccc13)C2c1ccccc1 (stereo not given) | -7 | -10 | ? | ? | 16µM* | ?
CCOc1ccc(CCNC(=O)Cc2ccc(NC(=O)N3CCSc4ncccc43)cc2)cc1 | / | / | i | / | i | /
COc1cc(/C=C(/C#N)C(=O)Nc2ccccc2)c(Br)cc1OCc1ccc(C(=O)O)cc1 | -7 | -1 | i | ? | i | 11%
NC(=O)C1C(c2ccccc2)=C1c1ccccc1 | 10 | -12 | i | -1% | 21µM* | 3%
COc1nnc(-c2ccc(C)cc2)c2ccccc12 | -4 | -90* | i | 2% | i | 6%
CC1=CCC[C@H]2[C@H](C1)C(=O)C[C@@H](C)[C@]2(C)CC/C(=C/CO)CO | -3 | 2 | i | -8% | i | 6%
COc1cc2c(cc1OC)-c1cc(Nc3ccc(C(=O)O)cc3)nc(=O)n1CC2 | 7 | -93* | i | -5% | ? | -5%
CN1/C(=C\C=N\O)C(C)(C)c2ccccc21 | -6 | / | i | 16% | i | 5%
CCOC(=O)c1ccc(NC(=O)CCn2nnc3ccccc32)cc1 | -21 | -9 | ? | 10% | i | 0%
O=C(NCc1ccc2c(c1)OCO2)C1CC(c2ccccc2O)=NO1 (stereo not given) | 0 | -5 | i | ? | i | -3%
Cc1ccc(-n2c(-c3ccc(Br)cc3)c[n+]3c2CCc2ccc4cccnc4c2-3)cc1 | -1 | ? | 2.6µM* | ? | ? | 15%
CC(=O)Nc1ccccc1OCC(=O)c1cc(C)n(Cc2cccs2)c1C | -4 | -6 | 4.6µM* | 14% | ? | 1%
CN=c1scc(C)n1/N=C/c1cc(Br)c(O)c(Br)c1 | 7 | 8 | i | ? | i | -2%
CCC(=O)N1CCN(c2ccc(NC(=O)c3ccc([N+](=O)[O-])o3)cc2Cl)CC1 | 3 | -20 | ? | ? | i | 2%
COc1ccc(OC)c(CN2CCC(CO)(CCOc3ccccc3)CC2)c1 | 69 | -75* | i | 1% | ? | -32%
CC(=O)Nc1ccc(S(=O)(=O)NC2(c3ccccc3)C(=O)N(C)C(=O)N(C)C2=O)cc1 | 8 | 3 | i | -8% | i | -2%
S=C(Nc1ccc(Nc2ccccc2)cc1)NC1CCCCCC1 | -3 | -24 | ? | 13% | ? | 21µM*
Cc1ccc(NC(=O)CNC(=O)c2cccs2)cc1S(=O)(=O)Nc1ccc(Cl)cc1 | 5 | 0 | i | 20% | i | 0%
COc1ccc(N2C(=O)c3ccc(C(=O)Nc4cc(OC)ccc4OC)cc3C2=O)cc1 | 9 | -96* | i | 8% | i | -16%
CCOc1ccc(CNC(=O)c2cc3c(s2)-c2ccccc2OC3)cc1 | / | / | i | / | i | /
CC(=NNC(=S)N1CCCCC1)c1ccccn1 | -13 | 8 | ? | / | ? | /
SMILES | KCNH2 WT inh | KCNH2 3.1 block | KB-3-1 cytotox | MCF10A rerep | KB-V1 cytotox | SW480 rereplic
Cc1cccc(CN2CCc3c(OCC(=O)N4CCCc5ccccc54)cccc3C2=O)c1 | -4 | -26 | 16µM* | ? | ? | 19%
COC(=O)c1c(-c2ccc(N(C)C)cc2)oc2c1C(OC)CCC2 (stereo not given) | / | / | ? | / | i | /
CCC(C)c1ccc(NC(=O)C2CC3CCC2C3)cc1 (stereo not given) | 4 | -13 | i | 7.3µM* | i | ?
Oc1ccccc1C1C=C(c2ccc3c(c2)OCO3)NC(c2cccc(Cl)c2)N1 (stereo not given) | / | / | i | / | i | /
COc1cccc(-c2cc(NC=O)c3ncc(-c4ccc(F)c(Cl)c4)n3c2)c1 | / | / | i | / | ? | /
CCCCC(=O)NC(c1ccc([N+](=O)[O-])cc1)c1c(O)ccc2ccccc12 (stereo not given) | 13 | -10 | ? | ? | 16µM* | ?
CC(C)c1ccc(C2C3=C(COC3=O)Nc3cc4c(cc32)OCO4)cc1 (stereo not given) | -7 | ? | 0.73µM* | ? | 1.2µM* | ?
CC(=O)Oc1cc2c3c(c1)/C(=C1/SC(=S)NC1=O)C(=O)N3C(C)(C)C=C2C | 0 | 5 | i | 6% | i | -16%
Cc1nc2ccccn2c1C(=O)/C=C/c1cccc([N+](=O)[O-])c1 | -6 | -1 | 2.6µM* | ? | ? | 4.1µM*
CN(C(=O)CSc1nnnn1-c1ccc(O)cc1)C1CCCCC1 | -3 | -9 | i | 3% | i | -7%
CCCN(CCC)S(=O)(=O)c1ccc(C(=O)Nc2nnc(CSC)o2)cc1 | 2 | -7 | 6.5µM* | ? | 7.3µM* | 21%
COc1cc(C(=O)OCC(=O)N2CCCC2)cc2c1OCCO2 | 6 | 6 | i | 5% | i | 1%
O=S(Cc1cc(Sc2ccccc2)nc(-c2ccccc2)n1)c1ccccc1 (stereo not given) | -8 | -22 | ? | 23µM* | ? | ?
Cc1cc(C)n(NC(=S)NC2CCCC2)c(=O)c1C#N | 7 | 5 | i | 23µM* | i | ?
CCc1ccccc1NC(=O)CCCN1C(=O)CCn2nc(-c3cn(C)c4ccccc34)cc21 | / | / | i | / | i | /
COc1ccc(C(C)=O)cc1CSc1nnc(C)n1-c1ccccc1 | -11 | 6 | i | 2% | 21µM* | -3%
Cc1cccc(-c2ccc3ncnc(NCc4cccs4)c3c2)c1 | / | / | 13µM* | 8% | i | 6%
COc1ccc(OC)c(/C=C/C(=O)N2C(=O)c3cccc(N)c3C2=O)c1 | -3 | -9 | ? | 18µM* | ? | ?
